Test results published in PubChem BioAssay (NCATS).
Values joined by “and” are separate entries in the source; they are usually repeats but may differ in a detail not shown here. Equal values may be shown once. Inconclusive results are not listed. Active and inactive are the calls of the source. The call rests on the fitted dose curve; in most records, active means well fitted curve in the direction sought with a large enough effect; inconclusive means small, poorly fitted or top-dose-only effect, or another doubt; inactive means no such curve, though single readings can be large; an effect the other way counts as inactive or inconclusive. Non-standard residues stand in square brackets, D forms with d. Residues, ends and D or L forms follow the SMILES beside them. *: point of attachment. Nva = CCC[C@H](N)C(=O)O; Cbz = O=C(OCc1ccccc1)*

Columns and labels:
[1] = target: Cellular tumor antigen p53 (Homo sapiens) (UniProt P04637); assay: Primary qHTS for small molecule compounds that upregulate eGFP-tagged delta133p53alpha (in N-terminal) cells. (AID 2060322); details: NCI-H358 eGFP-delta133p53alpha fluorescence, 24 h; activation: active compounds read high; further: nearly all actives have a fitted effect of over 75% in size;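 on activation: series mostly up to about 56 µM; 0% = DMSO vehicle and 100% = reference activator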
Cellular tumor antigen p53 (Homo sapiens), sequence (P04637 whole entry, looked up): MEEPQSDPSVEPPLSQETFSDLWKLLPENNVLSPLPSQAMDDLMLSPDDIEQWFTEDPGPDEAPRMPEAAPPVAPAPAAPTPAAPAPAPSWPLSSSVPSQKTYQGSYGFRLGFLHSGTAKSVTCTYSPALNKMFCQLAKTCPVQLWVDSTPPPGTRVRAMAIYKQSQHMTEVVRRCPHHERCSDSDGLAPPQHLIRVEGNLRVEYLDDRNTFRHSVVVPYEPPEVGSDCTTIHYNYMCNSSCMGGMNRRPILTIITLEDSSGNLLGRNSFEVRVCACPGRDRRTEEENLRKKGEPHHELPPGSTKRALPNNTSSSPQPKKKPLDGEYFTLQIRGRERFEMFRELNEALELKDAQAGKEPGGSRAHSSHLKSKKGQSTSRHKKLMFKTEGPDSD
Outline: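 NCI-H358 cells pre-induced 24 h with 10 ng/ml doxycycline to express N-terminal eGFP-delta133p53alpha, then dosed 24 h at 37C without doxycycline; fixed, Hoechst-stained, GFP intensity by laser scanning cytometry, normalized to DMSO (0%) and 57.5 uM 5-azacytidine (100%).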

[2] = target: Retinaldehyde dehydrogenase 3 (Homo sapiens) (UniProt P47895); assay: qHTS for Inhibitors of the Aldehyde Dehydrogenase Family (ALDH1A3) Primary screen (AID 2061315)
[3] = target: Retinaldehyde dehydrogenase 3 (Homo sapiens) (UniProt P47895); assay: qHTS for Inhibitors of the Aldehyde Dehydrogenase Family (ALDH1A3) Validation screen (AID 2061312); further: nearly all actives have a fitted effect of over 45% in size
[4] = BET inhibitor-based combinations targeting novel dependencies in MECOM-rearranged (r) AML: SET-2 cell line (AID 2202231); details: SET-2 AML cells viability, CellTiter-Glo luminescence, 48 h; viability: active compounds read low, concentration not given here; further: nearly all actives have a fitted effect of over 35% in size;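 on viability: plate controls were DMSO treated cells for no effect and wells without cells for full effect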
Outline: (§1)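 Viability of cells (500 per well) is scored by luminescent CellTiter-Glo at 48 hr post-dosing. Eleven-point titrations are normalized to DMSO and empty controls and reduced to AUC values.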

[5] = BET inhibitor-based combinations targeting novel dependencies in MECOM-rearranged (r) AML: OCI-AML3 cell line (AID 2202232); details: Potency: OCI-AML3 viability; further: nearly all actives have a fitted effect of over 35% in size
Outline: as §1

[6] = BET inhibitor-based combinations targeting novel dependencies in MECOM-rearranged (r) AML: MV-4-11 cell line (AID 2202233); further: nearly all actives have a fitted effect of over 45% in size
Outline: (§2)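 Using pin-tool transfer, drugs were added in 11 doses to cells (500/well), incubated 48 hr, and assessed with CellTiter-Glo. Z-AUC is a mean-centring transformation applied separately to each screened line.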

[7] = BET inhibitor-based combinations targeting novel dependencies in MECOM-rearranged (r) AML: HNT-34 cell line (AID 2202234); further: nearly all actives have a fitted effect of over 35% in size
Outline: as §2

[8] = BET inhibitor-based combinations targeting novel dependencies in MECOM-rearranged (r) AML: AML-191 cell line (AID 2202236; further: nearly all actives have a fitted effect of over 35% in size)
Outline: as §1

[9] = BET inhibitor-based combinations targeting novel dependencies in MECOM-rearranged (r) AML: AML-194 cell line (AID 2202237; further: nearly all actives have a fitted effect of over 40% in size)
Outline: as §1

[10] = BET inhibitor-based combinations targeting novel dependencies in MECOM-rearranged (r) AML: UCSD-AML1 cell line (AID 2202235); further: nearly all actives have a fitted effect of over 40% in size
Outline: as §2
Potency means the concentration at half of the fitted maximal effect.

O=c1[nH]cnc2c([C@@H]3N[C@H](CO)[C@@H](O)[C@H]3O)c[nH]c12
inactive: activation [1] 10.3% | Potency [2]

CCC(C)/C=C(C)/C=C/C(=O)C1CCC(O)C(C)(O)C1=O (stereo not drawn)
inactive: activation [1] 14.5% | Potency [2]

CC(C)C(CO)Nc1nc(Nc2ccc(C(=O)O)c(Cl)c2)c2ncn(C(C)C)c2n1 (stereo not drawn)
inactive: activation [1] 6.21% | Potency [3] | Potency [2]

COc1ccc(OC)c(-c2ccc(NC(=O)c3ccncc3F)cc2)c1
inactive: activation [1] -5.73% | Potency [2]

C=Cc1cc2oc(-c3ccc(O)c(F)c3)nc2cc1O
inactive: activation [1] -1% | Potency [2]

COc1cccc(OC)c1-c1cc(C(=O)N[C@@H](CC(C)C)C(=O)O)nn1-c1ccnc2cc(Cl)ccc12
inactive: activation [1] 15.8% | Potency [2]

O=C(Nc1cnc(Cl)nc1)c1ccc(F)c(F)c1
inactive: activation [1] 5.25% | Potency [3] | Potency [2]

COc1ccc(-n2[nH]c(=O)c3[nH]c4cc(Cl)ccc4c(=O)c3c2=O)c(C)c1
inactive: activation [1] 9% | Potency [2]

Cn1nnc(-c2ccc(-c3ccc(N4C[C@H](COP(=O)(O)O)OC4=O)cc3F)cn2)n1
inactive: activation [1] -3.67% | Potency [2]

COCCCNCC1COc2ccccc2O1 (stereo not drawn)
inactive: activation [1] -6.68% | Potency [2]

O=C(O)[C@H](Cc1ccc(Nc2nccc3ccncc23)cc1)NC1=C(Br)C(=O)C12CCCCC2
inactive: activation [1] -6.21% | Potency [2]

CC1OC2OC(=O)C3(C)CC4C5(CO5)C5=CC(=O)OC(C)(C)C5=CC(=O)C4(C)C(C1=O)C23 (stereo not drawn)
inactive: activation [1] 12.2% | Potency [2]

Cc1cc(OCc2nc(-c3ccccc3Cl)cs2)ccc1OCC(=O)O
inactive: activation [1] -1.91% | Potency [3] | Potency [2]

COc1c(C(CC(C)C)OC(C)=O)ccc(Oc2c(O)cc(C)cc2/C=C/C(C)=O)c1C(=O)O (stereo not drawn)
inactive: activation [1] -25.2% | Potency [2]

COc1ccc(C2(O)c3c(ccc4c3OC(C)(CCC=C(C)C)C=C4)NC(=O)C2OC)cc1 (stereo not drawn)
inactive: activation [1] -4.58% | Potency [2]

CC/C=C\C/C=C\C/C=C\CCCCCCCC(=O)OCC(O)COC1OC(CO)C(O)C(O)C1O (stereo not drawn)
inactive: activation [1] 29.8% | Potency [2]

CCCNCCc1ccc(NS(=O)(=O)c2ccc(OC(F)(F)F)cc2)cc1
inactive: activation [1] 6.68% | Potency [2]

COc1cc(/C=C/C(=O)NCCn2c(C(F)(F)F)cc3ccccc32)cc(OC)c1OC
inactive: activation [1] -3.67% | Potency [2]

O[C@@H](COc1cccc2ncccc12)CN1CCN(C2c3ccccc3[C@@H]3[C@H](c4ccccc42)C3(F)F)CC1 (stereo partly drawn)
active: Potency [4] 26.3 µM | Potency [5] 20.9 µM | Potency [6] 18.6 µM | Potency [7] 26.3 µM | Potency [8] 23.5 µM | Potency [9] 23.5 µM
inactive: activation [1] 22% | Potency [3] | Potency [2]

COC(=O)CC1OC(C)C2=C(O)c3c(O)cccc3C(=O)C23OC13 (stereo not drawn)
active: Potency [1] 5.88 µM | Potency [2] 1.58 µM

CC(C)=C/C=C\[C@H](C)[C@H]1CC[C@]2(C)C[C@@H]3C(C)=CC(=O)C3/C(CO)=C\C[C@@H]12 (stereo partly drawn)
inactive: activation [1] -9.92% | Potency [2]

COc1cc2c(Oc3ccc(-c4cnc(Nc5ccc(F)cc5)n(C)c4=O)cc3F)ccnc2cc1OCCCN1CCOCC1
active: Potency [3] 11.2 µM | Potency [4] 20.9 µM | Potency [5] 16.6 µM | Potency [6] 0.0934 µM | Potency [7] 0.372 µM | Potency [10] 11.8 µM | Potency [8] 5.9 µM | Potency [9] 5.25 µM
inactive: activation [1] 11.5% | Potency [2]

C/C=C(/COC(=O)/C(C)=C/C)C(=O)OC/C=C/c1ccc(OC)cc1
inactive: activation [1] 0.893% | Potency [2]

O=c1cc(NCCCN[C@@H]2CCOc3c(Br)cc(Br)cc32)[nH]c2ccsc12
inactive: activation [1] 0.477% | Potency [2]

CC(=O)OC1/C(C)=C/C(=O)C(OC(C)=O)C(C)(C)/C=C/C(C)C(=O)C2(OC(C)=O)CC(C)C(OC(=O)c3ccccc3)C12 (stereo not drawn)
inactive: activation [1] -10.7% | Potency [2]

CC(C)(Cc1nc(-c2ccc(O)cn2)no1)C(=O)NC1=C(C(=O)O)CCCC1
inactive: activation [1] 2.86% | Potency [2]

CC(=O)NC(Cc1c[nH]c2ccccc(=O)c12)C(=O)O (stereo not drawn)
inactive: activation [1] -2.29% | Potency [2]

CCOCC(O)COc1ccc(NC(=O)CC[S+](C)C)cc1 (stereo not drawn)
inactive: activation [1] -1.78% | viability [4] 62.2% | Potency [5] | Potency [6] | Potency [7] | Potency [10] | Potency [8] | Potency [9]

CCC[C@@H](C=O)NC(=O)[C@H](CC(C)C)NC(=O)[C@H](CC(C)C)NC(=O)OCc1ccccc1 (Cbz-Leu-Leu-[Nva]-aldehyde)
active: Potency [1] 5.44 µM | Potency [4] 2.09 µM | Potency [5] 2.35 µM | Potency [6] 2.95 µM | Potency [7] 2.63 µM | Potency [10] 3.32 µM | Potency [8] 2.95 µM | Potency [9] 2.63 µM

CC1Cc2ccccc2N1NC(=O)c1ccc(Cl)c(S(N)(=O)=O)c1 (stereo not drawn)
inactive: activation [1] -9.21% and -1.28% | viability [4] 112% | Potency [5] | Potency [6] | Potency [7] | Potency [10] | Potency [8] | Potency [9]

CCC(C)SSc1ncc[nH]1 (stereo not drawn)
inactive: activation [1] -4.29%
active: Potency [4] 11.8 µM | Potency [5] 8.33 µM | Potency [6] 2.63 µM | Potency [7] 9.34 µM | Potency [10] 7.42 µM | Potency [8] 5.25 µM

O=C(CCCCCCC(=O)Nc1cccnc1)NO
inactive: activation [1] 50.9%
active: Potency [4] 5.25 µM | Potency [5] 5.9 µM | Potency [6] 2.35 µM | Potency [7] 4.68 µM | Potency [10] 7.42 µM | Potency [8] 3.32 µM | Potency [9] 8.33 µM

COc1ccc2cc3[n+](cc2c1OC)CCc1cc2c(cc1-3)OCO2
inactive: activation [1] -7.97% | Potency [10]
active: Potency [4] 16.6 µM | Potency [5] 4.17 µM | Potency [6] 5.9 µM | Potency [7] 23.5 µM

O=c1[nH]nc(Sc2ncc([N+](=O)[O-])s2)n1-c1ccc2c(c1)OCCO2
inactive: activation [1] -12.9%
active: Potency [4] 7.42 µM | Potency [5] 2.95 µM | Potency [6] 1.86 µM | Potency [7] 3.32 µM | Potency [10] 9.34 µM | Potency [8] 3.32 µM

CC(C)=CC[C@@H](O)C1=CC(=O)c2c(O)ccc(O)c2C1=O
active: Potency [4] 10.5 µM | Potency [5] 14.8 µM | Potency [6] 8.33 µM | Potency [7] 9.34 µM | Potency [10] 10.5 µM | Potency [8] 10.5 µM
inactive: activation [1] 3.62%

C[N+]1(C)[C@@H]2CC(OC(=O)[C@H](CO)c3ccccc3)C[C@H]1[C@@H]1O[C@@H]12 (stereo partly drawn)
inactive: activation [1] -7.53% | viability [4] 116% | Potency [5] | Potency [6] | Potency [7] | Potency [10] | Potency [8] | Potency [9]

NC(=NCCCCCCN=C(N)N=C(N)Nc1ccc(Cl)cc1)N=C(N)Nc1ccc(Cl)cc1
active: Potency [4] 26.3 µM | Potency [5] 18.6 µM | Potency [6] 20.9 µM
inactive: activation [1] 19.1%

Cn1nnc2c(C(N)=O)ncn2c1=O
inactive: activation [1] 0% and 2.62% | viability [4] 102% | Potency [5] | Potency [6] | Potency [7]

CCNC(=O)c1cc2c(-c3cc(OCCN4CCCC4)c(Cl)cc3Cl)nc(N)nc2s1
inactive: activation [1] -12.6%
active: Potency [4] 2.88 µM | Potency [5] 2.04 µM | Potency [6] 0.363 µM | Potency [7] 1.82 µM | Potency [10] 1.29 µM | Potency [8] 1.82 µM

OCCC#Cc1nc(-c2ccc(F)cc2)c(-c2ccncc2)n1CCCc1ccccc1
inactive: activation [1] 17.2% | viability [4] 100%

C[C@@H]1CN(CC(=O)N2CC(C)(C)c3ncc(Cc4ccc(F)cc4)cc32)[C@@H](CN2CCOC[C@H]2C)CN1
inactive: activation [1] -14.4% | viability [4] 86.9%

CCOc1cc(N2CCC(O)CC2)ccc1Nc1ncc2c(n1)N(C)c1ccccc1C(=O)N2C
inactive: activation [1] 72.4%
active: Potency [4] 14.8 µM | Potency [5] 3.32 µM | Potency [6] 2.95 µM | Potency [7] 14.8 µM | Potency [10] 8.33 µM

CC1(C)O[C@@H]2C[C@H]3[C@@H]4CCC5=CC(=O)C=C[C@]5(C)[C@@]4(F)[C@@H](O)C[C@]3(C)[C@]2(C(=O)CO)O1
inactive: activation [1] -9.6% | viability [4] 115% | Potency [5] | Potency [6] | Potency [7] | Potency [10]

CC(C)[C@H](N)C(=O)OCCOCn1cnc2c(=O)[nH]c(N)nc21
inactive: activation [1] -14.1% and 18.6% | viability [4] 92.3% | Potency [5] | Potency [6] | Potency [7] | Potency [10] | Potency [8] | Potency [9]

CO[C@@H]1[C@@H](OC(N)=O)[C@@H](O)[C@H](Oc2ccc3c(O)c(NC(=O)c4ccc(O)c(CC=C(C)C)c4)c(=O)oc3c2C)OC1(C)C
inactive: activation [1] -10.7% and -17.4% | viability [4] 122% | Potency [5] | Potency [6] | Potency [7] | Potency [10] | Potency [8] | Potency [9]

NC(=O)Nc1sc(-c2ccc(F)cc2)cc1C(N)=O
active: Potency [4] 5.9 µM | Potency [5] 2.35 µM | Potency [6] 1.86 µM | Potency [7] 1.66 µM | Potency [10] 1.86 µM | Potency [8] 1.86 µM
inactive: activation [1] -16.3%

O=C(CN1C(=O)C2(CCCC2)NC[C@H]1c1cc(F)cc(F)c1)Nc1ccc2c(c1)C[C@@]1(C2)C(=O)Nc2ncccc21
inactive: activation [1] 22.6% | viability [4] 98.8% | Potency [5] | Potency [6] | Potency [7] | Potency [10] | Potency [8]

CC(C)NC[C@@H](C(=O)N1CCN(c2ncnc3c2[C@H](C)C[C@H]3O)CC1)c1ccc(Cl)cc1
inactive: viability [4] 102%
active: Potency [1] 34.3 µM

CCCNS(=O)(=O)Nc1ncnc(OCCOc2ncc(Br)cn2)c1-c1ccc(Br)cc1
inactive: activation [1] -5.9% | viability [4] 97.8% | Potency [5]

Cc1c(CCOc2ccc(C(=O)O)cc2)c2cc(Cl)ccc2n1C(c1ccccc1)c1ccccc1
inactive: activation [1] -25% | viability [4] 114% | Potency [5] | Potency [6] | Potency [7] | Potency [10] | Potency [8]
